This note sets out measurements from PubChem BioAssay (NCATS).

The structures appear in SMILES notation. “And” between values parts separate entries of the source, which are not always exact repeats. Identical values can stand only once. Values without a mark were called inactive. Results filed as inconclusive are left out. Some structures have more than one record in an assay (separate samples or runs), and their calls can disagree. The source made the active and inactive calls. Unless noted, calls come from the whole dose curve; as a rule, active = well fitted curve in the direction sought with a large enough effect; inconclusive = small, poorly fitted or top-dose-only effect, or another doubt; inactive = no such curve, though single readings can be large; an effect the other way counts as inactive or inconclusive.

Assay [1] in a line: qHTS assay for small molecule agonists of the antioxidant response element (ARE) signaling pathway (AID 651741; active = well fitted activation curve with a large enough effect in the signal ratio; the % refers to the signal ratio; note: potency is the fitted concentration of half-maximal effect; for activation: % of control where 0% means no effect). In outline:
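Stably integrated ARE-beta-lactamase reporter HepG2 cells; 16 h compound incubation, 37 C; LiveBLAzer FRET substrate 2 h at room temperature; fluorescence intensity.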
On the technique in general: qHTS replaces the single test concentration by a dilution series.

The target of assay [2] is Peroxisome proliferator-activated receptor alpha (Homo sapiens) (UniProt Q07869). Kind of assay: qHTS assay for small molecule agonists of the peroxisome proliferator-activated receptor alpha (PPARalpha) signaling pathway (AID 651778). Note: % of control where 0% means no effect. Conditions: PathHunter PPARalpha complementation, chemiluminescence, 6 h; stronger effect = higher value. In outline:
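Enzyme-fragment complementation assay in which ligand-bound PPARalpha translocates and forms an active enzyme that generates chemiluminescence. Cells were plated overnight, exposed to compound for 6 hr at 37 C, and then given detection reagent for 60 min at room temperature.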

The nature of assay [3]: qHTS assay for small molecule activators of the nuclear factor-kappa B (NF-kB) signaling pathway (AID 651749; active = well fitted activation curve with a large enough effect in the signal ratio; the % refers to the signal ratio; note: series mostly up to about 77 µM; % of control where 0% means no effect). The conditions noted are these: NF-kB-bla ME-180 cells, beta-lactamase FRET ratio, 16 h; stronger effect = higher value. In outline:
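In this qHTS format, compounds acting as activators increase NF-kB-driven beta-lactamase in ME-180 cells, measured as disrupted FRET after 16 hr exposure at 37C and 5% CO2.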

Assay [4] in a line: qHTS assay for small molecule disruptors of the mitochondrial membrane potential - 5 hr assay (AID 651755; calls by dose curve; note: % is set by controls: 0 for no effect and ±100 for the full control effect; nearly all actives have a fitted effect of over 40% in size). The gist of the method: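 Read-out: ratiometric Mito-MPS fluorescence, green monomer (ex 490/em 535) vs red mitochondrial aggregate (ex 540/em 590). HepG2 cells treated 5 hr at 37C before 30 min dye loading.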
Assay [5] is described as follows: qHTS assay for environmental chemicals that activate the Aryl hydrocarbon Receptor (AhR) signaling pathway (AID 651777). For activation: % of control where 0% means no effect. Note: nearly all actives have a fitted effect of over 15% in size. Note: potency is the fitted concentration of half-maximal effect. Conditions: 1A2-DRE human hepatoma cells, luciferase, 24 h; activation: stronger effect = higher value. The gist of the method:
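1A2-DRE human hepatoma reporter line; 1,200 cells/well; cmpd or DMSO 24 h, 37 C/5% CO2; One-Glo 30 min RT; luciferase lum.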

Assay [6] has as its target Nuclear receptor ROR-gamma (Homo sapiens) (UniProt P51449). Nature of the assay: qHTS assay for small molecule antagonists of the retinoid-related orphan receptor gamma (ROR-gamma) signaling pathway (AID 651802).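 Note: CHO cells with doxycycline-induced ROR-gamma expression; luciferase reporter luminescence driven by ROR response element; series mostly up to about 92 µM; % is set by controls: 0 for no effect and ±100 for the full control effect; nearly all actives have a fitted effect of over 60% in size.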 In outline: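 Luminescence (One-Glo, 30 min RT) measured 16 h after compound addition and doxycycline induction at 37C. Reporter: RORE-luciferase under TET-inducible ROR-gamma in CHO cells.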

In assay [7] the target is Tumor necrosis factor (Homo sapiens) (UniProt P01375). Nature of the assay: qHTS assay to identify small molecules that stimulate Tumor Necrosis Factor-alpha (TNF-alpha) secretion (AID 651757; active = well fitted curve in the direction sought with a large enough effect in the signal ratio; the % refers to the signal ratio; note: 0% is about no effect). In outline:
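Secreted TNF-alpha quantified by TR-FRET sandwich of two labeled anti-TNF-alpha antibodies, incubated 3 hr at room temperature. Preceded by 17 hr, 37 C compound treatment of THP-1 cells at 3000 cells/well.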

The nature of assay [8]: qHTS assay to identify small molecules that stimulate interleukin-8 (IL-8) secretion (AID 651758; active = well fitted activation curve with a large enough effect in the signal ratio; the % refers to the signal ratio; note: 0% is about no effect). The gist of the method:
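Compounds are added to THP-1 cells (2000 per well) and left 16 hrs at 37 C. A labeled anti-IL-8 antibody pair is then added, and IL-8 secretion is measured by time-resolved FRET after 1-3 hrs at room temperature.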

Sequence of Peroxisome proliferator-activated receptor alpha (Homo sapiens) (Q07869 whole entry, looked up, the tested form may be a part): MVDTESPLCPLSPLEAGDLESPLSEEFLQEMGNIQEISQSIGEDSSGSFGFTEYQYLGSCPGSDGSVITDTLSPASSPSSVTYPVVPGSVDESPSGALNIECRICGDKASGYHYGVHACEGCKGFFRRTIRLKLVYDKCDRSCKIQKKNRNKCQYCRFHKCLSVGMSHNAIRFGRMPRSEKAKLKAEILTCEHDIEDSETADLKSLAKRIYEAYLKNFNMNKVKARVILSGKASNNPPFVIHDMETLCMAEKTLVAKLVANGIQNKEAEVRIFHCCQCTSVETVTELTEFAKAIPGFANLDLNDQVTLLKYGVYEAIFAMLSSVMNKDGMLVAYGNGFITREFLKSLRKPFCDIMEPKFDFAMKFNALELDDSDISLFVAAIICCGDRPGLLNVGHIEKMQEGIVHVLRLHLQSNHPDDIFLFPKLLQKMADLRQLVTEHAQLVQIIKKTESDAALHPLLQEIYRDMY
Sequence of Nuclear receptor ROR-gamma (Homo sapiens) (P51449 whole entry, looked up): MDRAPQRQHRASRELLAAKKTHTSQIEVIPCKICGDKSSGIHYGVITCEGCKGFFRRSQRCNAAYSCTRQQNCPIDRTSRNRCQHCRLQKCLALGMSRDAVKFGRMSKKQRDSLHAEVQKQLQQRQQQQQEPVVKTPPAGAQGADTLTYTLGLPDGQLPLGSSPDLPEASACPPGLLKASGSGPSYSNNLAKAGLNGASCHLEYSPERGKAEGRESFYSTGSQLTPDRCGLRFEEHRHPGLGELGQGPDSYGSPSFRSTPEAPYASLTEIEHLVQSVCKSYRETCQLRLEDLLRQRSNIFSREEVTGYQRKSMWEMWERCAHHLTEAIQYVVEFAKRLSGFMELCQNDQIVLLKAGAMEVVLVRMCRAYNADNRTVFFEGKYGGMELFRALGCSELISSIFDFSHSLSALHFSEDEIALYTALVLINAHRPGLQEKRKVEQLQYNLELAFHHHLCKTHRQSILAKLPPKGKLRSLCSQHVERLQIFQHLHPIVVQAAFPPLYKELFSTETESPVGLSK
Sequence of Tumor necrosis factor (Homo sapiens) (P01375 whole entry, looked up): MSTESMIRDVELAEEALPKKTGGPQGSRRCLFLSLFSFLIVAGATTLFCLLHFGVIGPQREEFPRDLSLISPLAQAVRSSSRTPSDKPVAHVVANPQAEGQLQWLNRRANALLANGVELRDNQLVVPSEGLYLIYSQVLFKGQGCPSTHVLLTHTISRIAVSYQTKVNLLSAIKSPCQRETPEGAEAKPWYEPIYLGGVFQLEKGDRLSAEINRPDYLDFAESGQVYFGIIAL

For the molecule `Nc1ccc(O)cc1`, in assay [1], the Potency is 26.6 µM (active). Besides, in assay [2], the max response was -0.783%.

Take `CCCC(=O)c1cc(O)c(O)cc1O`: the activation in assay [3] is 0.282%; in assay [5], -2.11%. In addition, the Potency result in assay [4] and in assay [6] was “inactive” throughout. Besides, the max response in assay [2] is -3.73%.

For the molecule `O=C(NO)c1ccccc1`, the activation is 0.132% in assay [3] and -0.612% in assay [5]. Further, the molecule was classed as inactive in assay [7] and in assay [8]. Further, the max response in assay [2] is -0.429%. For the same molecule, the Potency entry in assay [6] is “inactive”.

For `CN1C(=O)c2ccccc2C1=O`, the Potency entry in assay [1] is “inactive”. Also, the activation in assay [3] is 0.745%; in assay [5], 1.05%. Moreover, the max response in assay [2] was -1.08%.

For the molecule `COc1cc(C=O)ccc1O`, the activation in assay [3] is -1.8% and -1.55%; in assay [5] it was 2.04% and 0.0367%. In assay [2], the max response is -1.16% and -2.1%. Besides, in assay [6], the Potency result is “inactive”.

Regarding `CC(C)(c1ccc(O)cc1)c1ccc(O)cc1`, the activation was -0.409% and -2.36% and -2.41% in assay [3]; 3.05% and 4.15% and 3.72% in assay [5]. Moreover, in assay [7], the call was inactive. Moreover, the max response in assay [2] was -6.65% and -3.38% and -3.11%.

With `Cc1ccc(O)cc1`, in assay [3], the activation is -0.225%. Also, the Potency result in assay [4] was “inactive”. Also, in assay [7], the result was inactive. The max response in assay [2] is -0.0678%.

Consider `OCc1c[nH]c2ccccc12`, for which the Potency in assay [1] was 66.8 µM (active). Also, the results for the activation in assay [3] and in assay [5] were -1.28% and 2.25%, respectively. For the same molecule, the Potency result in assay [4] was “inactive”. Moreover, the result in assay [7] was inactive. Further, the max response in assay [2] was -6.59%.

As for `c1ccc2occc2c1`, the activation in assay [3] was -0.808% and 0.0616% and -0.684%; in assay [5], 2.4%. Further, the Potency entry in assay [4] and in assay [6] was “inactive” each time. The molecule was called inactive in assay [7]. Besides, in assay [5], the Potency was 1.26 mM (active) and 25.1 µM (active). Also, the max response in assay [2] is 0.199% and 3.33% and -1.19%.
